# Measurements as given in paper PMC7862700, “An all-to-all approach to the identification of sequence-specific readers for epigenetic DNA modifications on cytosine”.
# Columns and labels:
# Assay in all cases: DAPPL (digital affinity profiling via proximity ligation, sequencing); 10 mM Tris-HCl pH 7.5, 50 mM NaCl, 1 mM DTT, 4% glycerol, room temperature, 30 min; GST-TFs on glutathione beads, 16-mer random dsDNA library, 0.1% formaldehyde crosslink after washing; high values mean tight binding
# Settings in all cases: protein: recombinant; tags: N-terminal GST; dsDNA, one strand shown
# FLI1 = biological target: T1, FLI1 (Homo sapiens, UniProt Q01543 1-452)
# T1 sequence: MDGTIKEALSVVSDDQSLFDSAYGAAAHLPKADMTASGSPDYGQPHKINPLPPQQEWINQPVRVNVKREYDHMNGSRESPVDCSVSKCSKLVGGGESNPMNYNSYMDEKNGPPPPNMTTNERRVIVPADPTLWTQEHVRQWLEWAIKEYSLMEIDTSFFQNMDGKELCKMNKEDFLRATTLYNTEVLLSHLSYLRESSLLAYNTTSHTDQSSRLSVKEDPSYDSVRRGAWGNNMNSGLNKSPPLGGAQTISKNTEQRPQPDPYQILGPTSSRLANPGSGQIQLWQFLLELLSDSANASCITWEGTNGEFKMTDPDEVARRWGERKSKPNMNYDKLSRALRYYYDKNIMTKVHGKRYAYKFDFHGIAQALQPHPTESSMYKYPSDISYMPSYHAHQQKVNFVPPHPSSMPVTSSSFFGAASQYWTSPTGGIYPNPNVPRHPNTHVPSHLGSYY
# In short: (§1)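 Pools of DNA-barcoded human transcription factors, expressed in yeast as GST fusions on glutathione beads and combined with a tag-only sample, were incubated with 200 nmole of a 16-mer random double-stranded DNA library. Incubation took 30 min at room temperature in Tris/NaCl/DTT/glycerol buffer and was followed by washing, 0.1% formaldehyde crosslinking, proximity ligation (BsaI/T4 ligase, 1 h, 37 °C), PCR amplification and sequencing on an Illumina NextSeq500. Binding signal is the ratio of a hexamer's read frequency for a factor to its frequency for the tag-only sample.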
# ELK1 = biological target: T2, ELK1 (Homo sapiens, UniProt P19419 1-428)
# T2 sequence: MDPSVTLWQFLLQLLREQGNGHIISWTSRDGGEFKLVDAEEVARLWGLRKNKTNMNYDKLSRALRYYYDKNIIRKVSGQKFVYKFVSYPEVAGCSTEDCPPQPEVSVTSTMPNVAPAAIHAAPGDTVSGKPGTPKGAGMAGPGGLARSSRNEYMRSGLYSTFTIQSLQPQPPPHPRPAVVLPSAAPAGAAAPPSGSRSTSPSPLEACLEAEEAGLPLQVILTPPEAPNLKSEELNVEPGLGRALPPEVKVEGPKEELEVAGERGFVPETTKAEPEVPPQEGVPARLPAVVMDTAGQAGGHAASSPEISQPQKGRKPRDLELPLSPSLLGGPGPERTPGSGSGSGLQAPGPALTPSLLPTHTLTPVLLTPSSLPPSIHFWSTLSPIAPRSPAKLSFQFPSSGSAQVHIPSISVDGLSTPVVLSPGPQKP
# In short: as §1
# GABPA = biological target: T3, GABPA (Homo sapiens, UniProt Q06546 1-454)
# T3 sequence: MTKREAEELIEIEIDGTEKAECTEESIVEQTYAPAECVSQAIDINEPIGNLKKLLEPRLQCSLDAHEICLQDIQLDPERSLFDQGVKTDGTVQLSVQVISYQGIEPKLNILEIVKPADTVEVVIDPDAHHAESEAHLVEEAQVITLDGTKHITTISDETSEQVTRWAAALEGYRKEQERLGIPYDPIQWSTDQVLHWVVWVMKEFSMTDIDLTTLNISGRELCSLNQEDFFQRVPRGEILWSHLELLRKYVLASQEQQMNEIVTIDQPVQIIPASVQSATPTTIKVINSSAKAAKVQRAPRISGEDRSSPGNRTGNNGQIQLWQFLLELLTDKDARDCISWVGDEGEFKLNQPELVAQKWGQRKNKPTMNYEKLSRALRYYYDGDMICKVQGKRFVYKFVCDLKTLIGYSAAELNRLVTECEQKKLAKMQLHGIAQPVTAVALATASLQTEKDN
# In short: as §1
# ERG = biological target: T4, ERG (Homo sapiens, UniProt P11308 1-479)
# T4 sequence: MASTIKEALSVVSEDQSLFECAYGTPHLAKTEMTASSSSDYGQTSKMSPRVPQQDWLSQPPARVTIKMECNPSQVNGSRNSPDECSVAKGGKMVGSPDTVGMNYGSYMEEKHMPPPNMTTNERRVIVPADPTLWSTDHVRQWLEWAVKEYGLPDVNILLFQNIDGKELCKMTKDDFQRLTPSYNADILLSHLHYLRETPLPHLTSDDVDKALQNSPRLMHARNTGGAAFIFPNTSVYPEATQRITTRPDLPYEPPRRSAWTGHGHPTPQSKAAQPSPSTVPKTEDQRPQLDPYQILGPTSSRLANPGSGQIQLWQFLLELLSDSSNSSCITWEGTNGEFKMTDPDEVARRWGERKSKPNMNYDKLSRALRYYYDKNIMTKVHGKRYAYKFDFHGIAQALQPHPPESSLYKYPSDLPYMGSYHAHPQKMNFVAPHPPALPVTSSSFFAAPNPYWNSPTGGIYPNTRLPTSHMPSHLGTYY
# In short: as §1
# ELF1 = ELF1 (Homo sapiens, UniProt P32519 1-619)
# ELF1, sequence (P32519 whole entry): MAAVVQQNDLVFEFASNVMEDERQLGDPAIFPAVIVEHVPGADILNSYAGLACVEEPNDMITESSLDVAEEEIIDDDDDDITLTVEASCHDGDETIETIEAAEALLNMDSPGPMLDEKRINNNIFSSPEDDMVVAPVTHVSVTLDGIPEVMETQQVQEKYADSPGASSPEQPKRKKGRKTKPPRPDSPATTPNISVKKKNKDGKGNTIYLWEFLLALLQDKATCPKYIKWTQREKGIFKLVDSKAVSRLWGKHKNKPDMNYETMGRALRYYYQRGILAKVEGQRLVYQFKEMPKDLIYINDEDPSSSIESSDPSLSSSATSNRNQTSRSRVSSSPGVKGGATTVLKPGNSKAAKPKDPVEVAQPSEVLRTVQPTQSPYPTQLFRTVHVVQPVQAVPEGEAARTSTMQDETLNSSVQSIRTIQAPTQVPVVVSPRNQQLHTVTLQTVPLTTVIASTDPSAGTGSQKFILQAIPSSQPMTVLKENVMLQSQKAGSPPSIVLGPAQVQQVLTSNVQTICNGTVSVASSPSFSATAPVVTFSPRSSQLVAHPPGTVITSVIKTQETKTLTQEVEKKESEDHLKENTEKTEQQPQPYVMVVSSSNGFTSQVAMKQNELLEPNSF
# In short: as §1
# EHF = biological target: T5, EHF (Homo sapiens, UniProt Q9NZC4 1-300)
# T5 sequence: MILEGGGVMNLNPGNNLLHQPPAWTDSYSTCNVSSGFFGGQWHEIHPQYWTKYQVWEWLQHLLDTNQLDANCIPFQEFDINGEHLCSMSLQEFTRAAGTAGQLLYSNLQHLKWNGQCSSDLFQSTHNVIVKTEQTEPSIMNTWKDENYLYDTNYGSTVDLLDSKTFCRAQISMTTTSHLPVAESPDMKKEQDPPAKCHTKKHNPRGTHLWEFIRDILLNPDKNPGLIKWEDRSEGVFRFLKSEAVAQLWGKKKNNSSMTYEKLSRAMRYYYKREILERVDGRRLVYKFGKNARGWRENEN
# In short: as §1
# SPI1 = SPI1 (Homo sapiens, UniProt P17947 1-270)
# In short: as §1
# SPIB = SPIB (Homo sapiens, UniProt Q01892 1-262)
# SPIB, sequence (Q01892 whole entry): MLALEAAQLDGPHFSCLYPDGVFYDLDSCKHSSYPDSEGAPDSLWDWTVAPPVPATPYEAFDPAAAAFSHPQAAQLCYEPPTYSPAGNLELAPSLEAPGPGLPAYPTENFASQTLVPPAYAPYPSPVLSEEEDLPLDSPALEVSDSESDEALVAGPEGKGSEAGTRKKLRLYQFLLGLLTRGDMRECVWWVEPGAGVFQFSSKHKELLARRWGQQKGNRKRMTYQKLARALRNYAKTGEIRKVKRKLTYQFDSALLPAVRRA
# In short: as §1
# ELK3 = biological target: T6, ELK3 (Homo sapiens, UniProt P41970 1-407)
# T6 sequence: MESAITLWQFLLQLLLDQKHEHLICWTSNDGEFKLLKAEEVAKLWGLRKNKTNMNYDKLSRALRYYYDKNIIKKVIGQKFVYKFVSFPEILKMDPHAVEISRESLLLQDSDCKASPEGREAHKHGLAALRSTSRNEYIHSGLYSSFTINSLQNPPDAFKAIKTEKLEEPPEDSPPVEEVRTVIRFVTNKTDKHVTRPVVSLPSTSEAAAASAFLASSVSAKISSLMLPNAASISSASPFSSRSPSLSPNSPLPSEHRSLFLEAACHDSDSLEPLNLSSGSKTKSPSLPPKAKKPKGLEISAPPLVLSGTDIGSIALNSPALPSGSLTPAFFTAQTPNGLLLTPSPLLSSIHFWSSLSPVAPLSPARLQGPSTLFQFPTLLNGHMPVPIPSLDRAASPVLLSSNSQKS
# In short: as §1
sequence,measurement,setting,value
ATTCTG,binding signal,FLI1,"1.35 fold enrichment (6-mer frequency, TF over GST control)"
same,binding signal,ELK1,"1.23 fold enrichment (6-mer frequency, TF over GST control)"
same,binding signal,GABPA,"1.33 fold enrichment (6-mer frequency, TF over GST control)"
same,binding signal,ERG,"1.21 fold enrichment (6-mer frequency, TF over GST control)"
same,binding signal,ELF1,"1.26 fold enrichment (6-mer frequency, TF over GST control)"
same,binding signal,EHF,"1.34 fold enrichment (6-mer frequency, TF over GST control)"
same,binding signal,SPI1,"1.27 fold enrichment (6-mer frequency, TF over GST control)"
same,binding signal,SPIB,"1.15 fold enrichment (6-mer frequency, TF over GST control)"
same,binding signal,ELK3,"1.37 fold enrichment (6-mer frequency, TF over GST control)"
